The record followed here is PubChem BioAssay (NCI).

Experiment [1] is described as follows: NCI Yeast Anticancer Drug Screen. Data for the rad50 strain (AID 155).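 Further: 0% = growth of vehicle-only cultures of the same strain.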 The note with it: S. cerevisiae rad50 strain growth inhibition, active compounds read high. The gist of the method: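 Relative growth inhibition (compound vs vehicle) was measured in yeast with a defined repair-gene alteration.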
A short description of experiment [2]: NCI Yeast Anticancer Drug Screen. Data for the mec2-1 strain (AID 157). Conditions: S. cerevisiae mec2-1 strain, active compounds read high. The method in brief: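 mec2-1 yeast strain, carrying an alteration in DNA damage repair or cell cycle control, was exposed to compounds; growth inhibition was measured relative to vehicle-treated controls.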
Experiment [3] can be described thus: NCI Yeast Anticancer Drug Screen. Data for the sgs1 mgt1 strain (AID 161).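 Further: 0% = growth of cultures given vehicle only.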 The note with it: S. cerevisiae sgs1 mgt1 strain, active compounds read high. The method in brief:
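This yeast growth screen uses a strain with defined DNA-repair lesions; compound-treated growth is compared with vehicle-treated growth.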

Experiment [4] is described as follows: NCI Yeast Anticancer Drug Screen. Data for the cln2 rad14 strain (AID 165).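 Further: 0% = growth equal to vehicle treated cultures.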 Conditions: S. cerevisiae cln2 rad14 strain, active compounds read high. The method in brief:
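Yeast carrying cln2 and rad14 alterations (cell cycle control and DNA damage repair) were exposed to compounds. Growth inhibition was measured against vehicle-treated controls.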

Experiment [5] can be described thus: NCI Yeast Anticancer Drug Screen. Data for the bub3 strain (AID 167). The note with it: S. cerevisiae bub3 mutant strain, active compounds read high. The method in brief:
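Screening used yeast with an engineered genetic alteration affecting cell cycle control. Compound-exposed cultures were compared with vehicle cultures, and reduced growth was taken as inhibition.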

Experiment [6] can be described thus: NCI Yeast Anticancer Drug Screen. Data for the mlh1 rad18 strain (AID 175). Conditions: S. cerevisiae mlh1 rad18 strain growth inhibition, active compounds read high. The method in brief:
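Growth inhibition of the yeast strain was measured after compound exposure and expressed relative to vehicle-treated controls. The strain carries defined defects in DNA damage repair.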

Setting [7] is: at 5.0 µM (retest, dose inferred, filed as 0.5).
Where [8] appears, read: at 50.0 µM (retest, dose inferred, filed as 5.0).

Structures are written as SMILES. The panel holds about 79,000 compounds, 15% with a hit somewhere; the sample as a whole holds those more often. A number with no mark means an inactive call. Active and inactive are the calls of the source. No stated cut-off is given here; in the data, active means growth inhibition above about 70%; inactive means the rest.

Turning to `Brc1c2nc3ccccc3nc2n2ccc3ccccc3c12`, the growth inhibition is -37% in experiment [1] (setting [7]); 59% in experiment [1] (setting [8]); 47.8% in experiment [1] (at 50.0 µM); -11% in experiment [2] (setting [7]); 86% (active) in experiment [2] (setting [8]); 43% in experiment [2] (at 50.0 µM). In addition, the growth inhibition in experiment [3] (setting [7]) is -18%; in experiment [3] (setting [8]), 78% (active); in experiment [3] (at 50.0 µM), 54.5%; in experiment [4] (setting [7]), -14%; in experiment [4] (setting [8]) it was 83% (active); in experiment [4] (at 50.0 µM), 44.1%. The growth inhibition in experiment [5] (setting [7]) was -37%; in experiment [5] (setting [8]), 83% (active); in experiment [5] (at 50.0 µM), 21%; in experiment [6] (setting [7]), -38%; in experiment [6] (setting [8]), 69%; in experiment [6] (at 50.0 µM), 59.5%.
`Clc1ccc(C2SCc3nc4ccccc4n32)c(Cl)c1` (stereo not given): the growth inhibition in experiment [1] (setting [7]) was -7%; in experiment [1] (setting [8]), 96% (active); in experiment [1] (at 50.0 µM), 99% (active); in experiment [2] (setting [7]), -6%; in experiment [2] (setting [8]), 97% (active); in experiment [2] (at 50.0 µM) it was 99.1% (active). The growth inhibition in experiment [3] (setting [7]) is 4%; in experiment [3] (setting [8]), 95% (active); in experiment [3] (at 50.0 µM) it was 99.2% (active); in experiment [4] (setting [7]), -17%; in experiment [4] (setting [8]), 98% (active); in experiment [4] (at 50.0 µM), 97.9% (active). Moreover, the growth inhibition in experiment [5] (setting [7]) is 9%; in experiment [5] (setting [8]) it was 96% (active); in experiment [5] (at 50.0 µM), 98.7% (active); in experiment [6] (setting [7]), -10%; in experiment [6] (setting [8]), 94% (active); in experiment [6] (at 50.0 µM), 71.9% (active).
Regarding `CCN(CC)CCOc1ccc(NC(=S)Nc2ccc(OCC(C)C)cc2)cc1`, the growth inhibition in experiment [1] (setting [7]) was 2%; in experiment [1] (setting [8]), 54%; in experiment [1] (at 50.0 µM), 66.1%; in experiment [2] (setting [7]), 29%; in experiment [2] (setting [8]), 65%; in experiment [2] (at 50.0 µM) it was 34.1%. Moreover, the growth inhibition is 42% in experiment [3] (setting [7]); 76% (active) in experiment [3] (setting [8]); 81.8% (active) in experiment [3] (at 50.0 µM); 10% in experiment [4] (setting [7]); 53% in experiment [4] (setting [8]); 83.9% (active) in experiment [4] (at 50.0 µM). Moreover, the growth inhibition was 4% in experiment [5] (setting [7]); 47% in experiment [5] (setting [8]); 76% (active) in experiment [5] (at 50.0 µM); 46% in experiment [6] (setting [7]); 74% (active) in experiment [6] (setting [8]); 80.9% (active) in experiment [6] (at 50.0 µM).
As for `COC(=O)c1cc(/C=C/c2ccccc2)on1`, the growth inhibition in experiment [1] (setting [7]) was -3%; in experiment [1] (setting [8]), 3%; in experiment [1] (at 50.0 µM), -3.75%; in experiment [2] (setting [7]), 5%; in experiment [2] (setting [8]), 1%; in experiment [2] (at 50.0 µM), 0.55%. The growth inhibition in experiment [3] (setting [7]) is 2%; in experiment [3] (setting [8]) it was 8%; in experiment [3] (at 50.0 µM), 10.5%; in experiment [4] (setting [7]), -4%; in experiment [4] (setting [8]), -14%; in experiment [4] (at 50.0 µM) it was 82.2% (active). The growth inhibition in experiment [5] (setting [7]) is 6%; in experiment [5] (setting [8]), 14%; in experiment [5] (at 50.0 µM) it was 2.75%; in experiment [6] (setting [7]) it was -3%; in experiment [6] (setting [8]), 2%; in experiment [6] (at 50.0 µM) it was -9.55%.
Take `COc1ccc2c(c1)CN([C@@H](C)[C@H]1CC[C@H]3[C@@H]4CC[C@H]5C[C@@H](O)CC[C@]5(C)[C@H]4CC[C@]13C)CO2`: the growth inhibition was 90% (active) in experiment [1] (setting [7]); 99% (active) in experiment [1] (setting [8]); 99% (active) in experiment [1] (at 50.0 µM); 59% in experiment [2] (setting [7]); 99% (active) in experiment [2] (setting [8]); 99.3% (active) in experiment [2] (at 50.0 µM). The growth inhibition in experiment [3] (setting [7]) is 97% (active); in experiment [3] (setting [8]), 100% (active); in experiment [3] (at 50.0 µM), 99.2% (active); in experiment [4] (setting [7]) it was 95% (active); in experiment [4] (setting [8]), 99% (active); in experiment [4] (at 50.0 µM), 98.2% (active). The growth inhibition was 91% (active) in experiment [5] (setting [7]); 99% (active) in experiment [5] (setting [8]); 98.7% (active) in experiment [5] (at 50.0 µM); 97% (active) in experiment [6] (setting [7]); 99% (active) in experiment [6] (setting [8]); 98.4% (active) in experiment [6] (at 50.0 µM).
With `Nc1ccccc1Sc1ccc(C(F)(F)F)cc1[N+](=O)[O-]`, the growth inhibition was -1% in experiment [1] (setting [7]); 23% in experiment [1] (setting [8]); 99.1% (active) in experiment [1] (at 50.0 µM); 2% in experiment [2] (setting [7]); 30% in experiment [2] (setting [8]); 99% (active) in experiment [2] (at 50.0 µM). Moreover, the growth inhibition was 0% in experiment [3] (setting [7]); 23% in experiment [3] (setting [8]); 99.2% (active) in experiment [3] (at 50.0 µM); -2% in experiment [4] (setting [7]); 22% in experiment [4] (setting [8]); 94.7% (active) in experiment [4] (at 50.0 µM). In addition, the growth inhibition in experiment [5] (setting [7]) is 6%; in experiment [5] (setting [8]), 26%; in experiment [5] (at 50.0 µM) it was 98.7% (active); in experiment [6] (setting [7]), -1%; in experiment [6] (setting [8]), 19%; in experiment [6] (at 50.0 µM) it was 98.9% (active).
Turning to `C/C(=N/NC(N)=S)C(CN1CCOCC1)C(C1=C(O)c2ccccc2OC1)c1ccccc1` (stereo not given), the growth inhibition in experiment [1] (setting [7]) is 26%; in experiment [1] (setting [8]) it was 26%; in experiment [1] (at 50.0 µM), 75% (active); in experiment [2] (setting [7]), 28%; in experiment [2] (setting [8]), 28%; in experiment [2] (at 50.0 µM) it was 71.8% (active). Also, the growth inhibition was 24% in experiment [3] (setting [7]); 24% in experiment [3] (setting [8]); 80.9% (active) in experiment [3] (at 50.0 µM); 6% in experiment [4] (setting [7]); 6% in experiment [4] (setting [8]); 75.4% (active) in experiment [4] (at 50.0 µM). Also, the growth inhibition was 24% in experiment [5] (setting [7]); 24% in experiment [5] (setting [8]); 71% (active) in experiment [5] (at 50.0 µM); 26% in experiment [6] (setting [7]); 26% in experiment [6] (setting [8]); 77.7% (active) in experiment [6] (at 50.0 µM).
As to `O=S(=O)(Nc1nccs1)c1ccc(N=Cc2cn(Cc3ccccc3)c3ccccc23)cc1`, the growth inhibition in experiment [1] (setting [7]) was 3%; in experiment [1] (setting [8]) it was 53%; in experiment [1] (at 50.0 µM) it was 82.3% (active); in experiment [2] (setting [7]), -3%; in experiment [2] (setting [8]) it was 7%; in experiment [2] (at 50.0 µM) it was 36.4%. The growth inhibition was 3% in experiment [3] (setting [7]); 57% in experiment [3] (setting [8]); 85.9% (active) in experiment [3] (at 50.0 µM); 9% in experiment [4] (setting [7]); 11% in experiment [4] (setting [8]); 27.4% in experiment [4] (at 50.0 µM). In addition, the growth inhibition in experiment [5] (setting [7]) is 1%; in experiment [5] (setting [8]) it was 8%; in experiment [5] (at 50.0 µM), 9.5%; in experiment [6] (setting [7]) it was 5%; in experiment [6] (setting [8]), 38%; in experiment [6] (at 50.0 µM), 52.4%.
Turning to `O=c1[nH]cnc2nc(I)[nH]c12`, the growth inhibition is 1% in experiment [1] (setting [7]); 3% in experiment [1] (setting [8]); 14.8% in experiment [1] (at 50.0 µM); -9% in experiment [2] (setting [7]); -3% in experiment [2] (setting [8]); 0.05% in experiment [2] (at 50.0 µM). Besides, the growth inhibition in experiment [3] (setting [7]) is -5%; in experiment [3] (setting [8]), 5%; in experiment [3] (at 50.0 µM) it was -0.3%; in experiment [4] (setting [7]), 1%; in experiment [4] (setting [8]), -7%; in experiment [4] (at 50.0 µM) it was 38.5%. Further, the growth inhibition in experiment [5] (setting [7]) is -1%; in experiment [5] (setting [8]) it was -8%; in experiment [5] (at 50.0 µM), 30.1%; in experiment [6] (setting [7]) it was 7%; in experiment [6] (setting [8]), -5%; in experiment [6] (at 50.0 µM) it was 6%.
With `Cn1nc2c(c(Cl)c1=O)Nc1ccccc1O2`, the growth inhibition is -32% in experiment [1] (setting [7]); -16% in experiment [1] (setting [8]); 0.85% in experiment [1] (at 50.0 µM); -9% in experiment [2] (setting [7]); -34% in experiment [2] (setting [8]); -30.4% in experiment [2] (at 50.0 µM). The growth inhibition in experiment [3] (setting [7]) is -20%; in experiment [3] (setting [8]), -19%; in experiment [3] (at 50.0 µM) it was -24.8%; in experiment [4] (setting [7]), -8%; in experiment [4] (setting [8]), -9%; in experiment [4] (at 50.0 µM), 23.1%. Besides, the growth inhibition was -45% in experiment [5] (setting [7]); -18% in experiment [5] (setting [8]); 1.35% in experiment [5] (at 50.0 µM); -25% in experiment [6] (setting [7]); -14% in experiment [6] (setting [8]); -6.7% in experiment [6] (at 50.0 µM).
